Our source for the median seed-adjusted z-score values is PubChem BioAssay AID1347426 (Functional Genomics Laboratory (NCATS/FGL), 2020).

Out of some 31,000 sequences screened, about 1,400 (4.5%) were called active. Many of the other results were omitted from the sample, so actives are more common in it than they were. Unmarked numbers belong to inactive results.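 The calls were made as follows: active = median seed-adjusted z-score above 1 or below -1; inactive = the rest.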

This test in a line: Novel Modifiers of Survival Motor Neuron (SMN) Protein: Gene Identification via Genome-wide siRNA Screen.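 Also: luminescence tracks full-length SMN protein made from the SMN2 reporter.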 The conditions noted are these: HEK293T SMN2-luciferase reporter, siRNA knockdown, 72 h; actives lie on both sides. In a few lines: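 siRNA screen, 10418 genes ×3 siRNAs; 1 pmol/well, lipid reverse transfection into HEK293T SMN2-luc reporter line. 72 h, 37 °C, 5% CO2; ONE-Glo readout. Data: neg-ctrl normalized, log10, MAD; hit = MAD >1.0 or < -1.0.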
As to CAACCCAGCCCAUCCCAAATT against PDK2, the median seed-adjusted z-score was -0.481.

Consider GCUCAACACUCAUCAAACATT against ZNF774, for which the median seed-adjusted z-score is -0.0834.

For GAAGAGAACUCUAAGAUCATT against CAMK1G, the median seed-adjusted z-score is -0.358. As for ACGCAGAUUUCUACAGAAATT against COX6C, the figure is -0.0449; as for CAUGUGCUAUCGAAAGUAUTT against TCEB1, 1.08 (active). Take GGAUCGCCCUGUAUGCUGUTT against LRTM2: the median seed-adjusted z-score was 0.465. Turning to GCAAGAUCCGAGAAGAAUATT against TUBB, the median seed-adjusted z-score is -0.307. Take CAAUGUUACCAAAACCGAATT against ACVR1C: the median seed-adjusted z-score was -0.0005.

For the sequence GGAGCGCAAGAUCACCUUATT against SSTR1, the median seed-adjusted z-score was 0.285. Consider GUUCAGCCGUGGAAAGAAATT against WFDC6, for which the median seed-adjusted z-score was 0.0443. Regarding GAGCAGAAAUUAUUCGUUATT against PGDS, the median seed-adjusted z-score was 0.02. In the case of CCGCAGUGGAAAUACCAUATT against ANGEL1, the median seed-adjusted z-score was -0.332.

As to CAAAGAACCUAUCCGCUUATT against GGA2, the median seed-adjusted z-score is -0.142. For the sequence AGUGGUCCCUUCACAGGAATT against GNRH2, the median seed-adjusted z-score is 1.13 (active). As to CAGGUACAGCGCAUCGUUATT against EDC4, the median seed-adjusted z-score is 0. Take CAAGUAUGAUCAGCAAUGATT against ENG: the median seed-adjusted z-score was -0.254. Regarding GCGGAGCAUUUGCAACAAATT against NR6A1, the median seed-adjusted z-score was -0.287. As for CAGUGGACUUCCAACCCAATT against SF3A1, the median seed-adjusted z-score was -1.09 (active). As for GGGUCAUGUUUGGUUAGAATT against IMMP1L, the figure is -0.444. For AAACAACUCGAUUUCGAAATT against PCDHB13, the median seed-adjusted z-score is -0.293. With GCAGGAGCUGUAUUUGAUGTT against NUDT6, the median seed-adjusted z-score was 0.281.

In the case of CCCUCUUUGGUCUAACUCATT against HOXA3, the median seed-adjusted z-score was 0.315.

Turning to “CAGUUAUGAUUGGUGGAGATT against CDC42”, the median seed-adjusted z-score is -0.0938. For the sequence AGGUCAUUGCUGAGAAGUATT against FMNL1, the median seed-adjusted z-score was -0.3. The figure for GGAUGUUGUUUAUCGAGGATT against MED21 is -1.3 (active). With CUUCCGUUAUGAUACAGAATT against GABRA2, the median seed-adjusted z-score is -0.272. The figure for CAGCAAUUCGUGGAGCUCATT against STX4 is 0.759; for CACCAGCGACGGGAUCUUATT against RHOBTB2 it is -0.139. As to GCCUAAACAGUGACCGAUUTT against BDH1, the median seed-adjusted z-score was -0.0253. On to CAGUCCCUAUUUCAAAAUATT against PDE6G, for which the median seed-adjusted z-score was 0.0109.
